# “And” between values parts separate entries of the source, which are not always exact repeats. Equal values may be shown once. For some of these results: Measured potencies and affinities stand elsewhere. The source made the active and inactive calls.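 Rule for the calls, unless noted: active = fitted half-maximal concentration within 10 nM to 100 µM, steepness 0.5 to 2, significant signal drop, low assay interference; inactive = the rest.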
# How the values were obtained:
# [1] = molecular target: Ras-related C3 botulinum toxin substrate 1 (Homo sapiens) (UniProt P63000); assay: inhibition of wildtype Rac1 nucleotide loading – biochemical, multiplex bead flow cytometry, dose response (AID 1340;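 active = dose curve with midpoint inside tested range, moderate steepness, plateau gap beyond fit error, low compound glow and bead-link interference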); details: GST-Rac1 beads, Bodipy-FL-GTP binding; at 100 µM (top of the series) unless noted
# [2] = molecular target: GTPase HRas (Homo sapiens) (UniProt P01112); assay: Ras wt fluorescent GTP loading blockade – biochemical, wildtype, multiplex bead flow cytometry, dose response (AID 1335); details: bead-based flow cytometry, Bodipy-GTP binding to GST-Ras; at 100 µM (top of the series) unless noted
# GTPase HRas (Homo sapiens), sequence (P01112 whole entry, looked up): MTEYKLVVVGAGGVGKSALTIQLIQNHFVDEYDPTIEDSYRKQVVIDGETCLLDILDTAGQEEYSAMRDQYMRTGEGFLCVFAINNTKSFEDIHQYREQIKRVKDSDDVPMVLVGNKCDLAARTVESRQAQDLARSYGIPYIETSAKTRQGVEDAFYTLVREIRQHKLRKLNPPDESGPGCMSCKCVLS
# [3] = test system: Ras-related protein Rab-7a (dog), GTP binding; assay: blockers of fluorescent GTP binding to Rab7 – biochemical, wildtype, multiplex bead flow cytometry, dose response (AID 1336; call rule not given here)
# [4] = molecular target: GTPase HRas (Homo sapiens) (UniProt P01112); assay: blockade of GTP loading onto mutant Ras – biochemical, activated mutant, multiplex bead flow cytometry, dose response (AID 1341;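 active = dose-response curve with midpoint inside the tested range, moderate steepness, significant amplitude and little compound fluorescence or bead-attachment interference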;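 note: GST-tagged constitutively activated Ras mutant immobilized on beads and multiplexed with other GTPases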)
# [5] = molecular target: Cell division control protein 42 homolog (Homo sapiens) (UniProt P60953); assay: inhibition of fluorescent GTP binding to wildtype Cdc42 – biochemical, multiplex bead flow cytometry, Bodipy-FL-GTP, dose response (AID 1334;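 active = fitted half-maximal concentration within the tested range, moderate curve steepness, significant signal drop, and little compound fluorescence or bead-linkage interference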); details: bead-based flow cytometry, Bodipy-FL-GTP binding to GST-Cdc42; at 100 µM (top of the series) unless noted
# Cell division control protein 42 homolog (Homo sapiens), sequence (P60953 whole entry, looked up): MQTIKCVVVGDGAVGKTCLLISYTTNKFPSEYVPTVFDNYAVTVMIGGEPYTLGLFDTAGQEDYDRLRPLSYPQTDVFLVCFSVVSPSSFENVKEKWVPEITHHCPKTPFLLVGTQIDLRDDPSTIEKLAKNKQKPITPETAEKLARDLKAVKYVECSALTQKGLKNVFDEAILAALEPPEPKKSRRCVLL
# [6] = hit retest on RPL19A-GFP reporter strain – cell-based, S. cerevisiae, flow cytometry, cherry picks, mother/daughter gates, confirmation (AID 2270;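 active = GFP response below 50% of the DMSO control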); details: 3 h, at 10 µM, stronger effect = lower value, 100 = same GFP as DMSO wells
# [7] = yeast TOR pathway reporter LAP4-GFP change – cell-based, cherry picks, flow cytometry, mother/daughter gates, confirmation (AID 2271;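 active = GFP response above 150% of the DMSO control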;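 note: ratio of sample to DMSO plate mean so 100% equals DMSO level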); details: S. cerevisiae LAP4-GFP strain, 3 h, at 10 µM, stronger effect = higher value, 100 means same as DMSO control
# [8] = TOR pathway reporter MEP2-GFP, retest of hits – S. cerevisiae, flow cytometry GFP, cherry picks, confirmation (AID 2272;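 active = GFP response above 150% of the DMSO control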;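 note: ratio of well signal to plate DMSO mean so 100% equals DMSO level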); details: S. cerevisiae MEP2-GFP strain, 3 h, at 10 µM, stronger effect = higher value
# [9] = yeast AGP1-GFP fluorescence change, single-dose – cell-based, flow cytometry, S. cerevisiae, cherry picks, confirmation (AID 2273;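 active = GFP response above 150% of the DMSO level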;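 note: median GFP channel fluorescence over the whole cell population gate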); details: S. cerevisiae AGP1-GFP strain, 3 h, at 10 µM
# [10] = TOR pathway CIT2 reporter hit retest – S. cerevisiae, GFP fusion, cherry picks, mother/daughter gates, confirmation (AID 2274;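 active = GFP response above 150% of the DMSO level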); details: S. cerevisiae CIT2-GFP strain, flow cytometry, 3 h, at 10 µM, stronger effect = higher value
# [11] = measured here: daughter cell gate
# [12] = measured here: mother cell gate
compound,measurement,setting,value
CCn1cc(C(=O)OCC(=O)c2cc(C)n(-c3ccc(OC(F)F)cc3)c2C)c(=O)c2ccc(C)nc21,"GTP binding signal, raw median fluorescence (lower = inhibition) (MCF (arbitrary fluorescence units))",[1],148
N#Cc1c(-c2ccccc2)nc(SCC(=O)Nc2ccccc2)[nH]c1=O,"GTP binding, percent of control",[2],47.2%
CCCN1C(=O)/C(=C/C=C2\N(CC)c3ccccc3C2(C)C)SC1=S,"GTP binding, percent of control",[2],127%
same,outcome,[3],inactive
same,"GTP binding signal, raw median fluorescence (lower = inhibition) (MCF (arbitrary fluorescence units))",[1],176
same,outcome,[4],inactive
CCc1ccc(NS(=O)(=O)c2ccc3[nH]cc(C(=O)N4CCc5ccccc54)c(=O)c3c2)cc1,"GTP binding, percent of control",[2],62.6%
same,outcome,[3],inactive
same,"GTP binding signal, raw median fluorescence (lower = inhibition) (MCF (arbitrary fluorescence units))",[1],167
same,outcome,[4],inactive
Cc1ccc(SC(CC(=O)c2ccc(C(C)(C)C)cc2)C(=O)O)cc1 (configuration not stated),"fluorescence, percent of control (lower = inhibition)",[5],26.6%
same,"GTP binding, percent of control",[2],72.6%
same,outcome,[3],inactive
same,"GTP binding signal, raw median fluorescence (lower = inhibition) (MCF (arbitrary fluorescence units))",[1],240
same,outcome,[4],inactive
same,GFP response vs DMSO,[6],95.8% (inactive)
same,GFP response vs DMSO,[6]; [11],94%
same,GFP response vs DMSO,[6]; [12],97.3%
same,GFP response relative to DMSO,[7],106% (inactive)
same,GFP response relative to DMSO,[7]; measured here: daughter cell gate response,103%
same,GFP response relative to DMSO,[7]; measured here: mother cell gate response,111%
same,GFP response vs DMSO,[8],94.4% (inactive)
same,"GFP response, % of DMSO",[9],99.3% (inactive)
same,"GFP response, % of DMSO",[10],92.2% (inactive)
same,"GFP response, % of DMSO",[10]; [11],90.5%
same,"GFP response, % of DMSO",[10]; [12],91.8%
O=C(C#CC1CCCCC1)c1ccc([N+](=O)[O-])cc1,"fluorescence, percent of control (lower = inhibition)",[5],33%
same,"GTP binding, percent of control",[2],177%
same,outcome,[3],inactive
same,"GTP binding signal, raw median fluorescence (lower = inhibition) (MCF (arbitrary fluorescence units))",[1],45.6
same,outcome,[4],inactive
COc1cc(OC)c(-c2c3cc(O)c(=O)cc-3oc3cc(O)c(O)cc23)cc1OC,"GTP binding signal, raw median fluorescence (lower = inhibition) (MCF (arbitrary fluorescence units))",[1],480
N#C/C(=C/c1ccc(N2CCCCC2)o1)C(=O)Nc1ccc2ccccc2c1,"GTP binding signal, raw median fluorescence (lower = inhibition) (MCF (arbitrary fluorescence units))",[1],469
O=C(Nc1ccccc1)C1=C(c2ccccc2)S(=O)(=O)CCS1(=O)=O,"fluorescence, percent of control (lower = inhibition)",[5],21.5%
same,"GTP binding, percent of control",[2],72.8%
same,outcome,[3],inactive
same,"GTP binding signal, raw median fluorescence (lower = inhibition) (MCF (arbitrary fluorescence units))",[1],217
same,outcome,[4],inactive
O=C(O)c1ccccc1Sc1ncnc2sc3c(c12)CCC3,"GTP binding, percent of control",[2],118%
same,outcome,[4],inactive
CCCc1nc2c(=O)n(C)c(=O)nc-2n(C)n1,"GTP binding, percent of control",[2],84.4%
same,outcome,[3],inactive
same,outcome,[4],inactive
COc1ccc(-c2cc(=O)c3cc(OC)ccc3[nH]2)cc1,"GTP binding signal, raw median fluorescence (lower = inhibition) (MCF (arbitrary fluorescence units))",[1],229
O=C(Nc1nnc(-c2ccc3c(c2)OCCO3)o1)c1ccc(Cc2ccccc2)cc1,"GTP binding, percent of control",[2],83.9%
same,outcome,[3],inactive
same,"GTP binding signal, raw median fluorescence (lower = inhibition) (MCF (arbitrary fluorescence units))",[1],144
same,outcome,[4],inactive
CCOc1ccccc1-c1c2cc(O)c(=O)cc-2oc2cc(O)c(O)cc12,"GTP binding signal, raw median fluorescence (lower = inhibition) (MCF (arbitrary fluorescence units))",[1],184
COc1ccc(-c2cc(C#N)nc(N3CCNCC3)n2)cc1,"GTP binding, percent of control",[2],153%
same,outcome,[3],inactive
same,"GTP binding signal, raw median fluorescence (lower = inhibition) (MCF (arbitrary fluorescence units))",[1],182
same,outcome,[4],inactive
Cc1ccccc1N(CC(=O)N/N=C/c1ccccc1Cl)C(=O)c1ccccc1,"GTP binding signal, raw median fluorescence (lower = inhibition) (MCF (arbitrary fluorescence units))",[1],212
NS(=O)(=O)c1ccc(N2N=C(c3ccccc3)CC2c2cccc(F)c2)cc1 (configuration not stated),"GTP binding, percent of control",[2],50% and 86.8%
same,outcome,[3],inactive
same,"GTP binding signal, raw median fluorescence (lower = inhibition) (MCF (arbitrary fluorescence units))",[1],0 and 100
same,outcome,[4],inactive
OC(CNCCc1ccc(Cl)cc1)COc1ccc2ccccc2c1 (configuration not stated),"fluorescence, percent of control (lower = inhibition)",[5],40.2%
same,"GTP binding, percent of control",[2],85.7%
same,outcome,[3],inactive
same,outcome,[4],inactive
Cc1cc(C)c(C)c(C(=O)c2ccccc2C(=O)O)c1C,"GTP binding, percent of control",[2],122%
same,outcome,[3],inactive
same,outcome,[4],inactive
O=C(O)c1ccccc1NCCc1ccc(Cl)cc1,"GTP binding, percent of control",[2],87%
same,outcome,[4],inactive
